Source: PubChem BioAssay AID1159580 (chemical genetic matrix, 2015)
The campaign covered roughly 5,500 compounds. About 2,000 (36%) were called active. Another 18% or so got no clear call; they are omitted. Rule as the data show it: active = normalized growth mostly below about 0.91 (no sharp cut-off); inconclusive = no clear call, values can overlap the other calls; inactive = mostly above about 0.92. The list shows a part of the results.

Test: chemical genetic growth profiling, strain panel (AID 1159580);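 also: tested at 20 µM; growth read once vehicle control cultures reached saturation at 30 °C; 1 = growth at the plate median or of vehicle wells; lower values mean less growth of the strain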
Conditions: S. cerevisiae deletion strains, growth OD

Measured: normalized growth

COc1cc(N)c(Cl)cc1C(=O)NC1CCN(Cc2ccccc2)CC1
inactive: locus YAL013W, strain DEP1, active compounds read low 0.997 | locus YAL021C, strain ccr4, active compounds read low 1 | locus YAL026C, strain drs2, active compounds read low 1 | locus YAL030W, strain snc1, active compounds read low 1 | locus YBL061C, strain skt5, active compounds read low 0.997 | locus YBR009C, strain hhf1, active compounds read low 0.999 | locus YBR021W, strain FUR4, active compounds read low 1.07 | locus YBR023C, strain chs3, active compounds read low 0.995 | locus YBR171W, strain sec66, active compounds read low 0.999 | locus YBR229C, strain ROT2, active compounds read low 0.988 | locus YBR231C, strain swc5, active compounds read low 1 | locus YBR279W, strain paf1, active compounds read low 0.999 | locus YCL011C, strain gbp2, active compounds read low 0.994 | locus YCL016C, strain dcc1, active compounds read low 1 | locus YCL029C, strain bik1, active compounds read low 0.962 | locus YCL061C, strain MRC1, active compounds read low 0.984 | locus YCL069W, strain vba3, active compounds read low 0.993 | locus YCR088W, strain abp1, active compounds read low 0.993 | locus YDL005C, strain med2, active compounds read low 0.996 | locus YDL035C, strain GPR1, active compounds read low 1 | locus YDL040C, strain nat1, active compounds read low 0.992 | locus YDL074C, strain BRE1, active compounds read low 0.97 | locus YDL101C, strain DUN1, active compounds read low 0.981 | locus YDL134C, strain PPH21, active compounds read low 0.999 | locus YDL185W, strain tfp1, active compounds read low 0.954 | locus YDL192W, strain arf1, active compounds read low 0.992 | locus YDR001C, strain nth1, active compounds read low 0.999 | locus YDR069C, strain doa4, active compounds read low 0.992 | locus YDR101C, strain arx1, active compounds read low 0.982 | locus YDR137W, strain rgp1, active compounds read low 1.01 | locus YDR150W, strain NUM1, active compounds read low 0.987 | locus YDR159W, strain sac3, active compounds read low 1 | locus YDR162C, strain NBP2, active compounds read low 0.996 | locus YDR195W, strain ref2 0.986 | locus YDR297W, strain sur2, active compounds read low 0.994 | locus YDR318W, strain mcm21, active compounds read low 0.981 | locus YDR334W, strain swr1, active compounds read low 0.998 | locus YDR335W, strain msn5, active compounds read low 0.986 | locus YDR388W, active compounds read low 0.993 | locus YDR392W, strain spt3, active compounds read low 0.995 | locus YDR502C, strain sam2, active compounds read low 1.01 | locus YEL003W, strain gim4, active compounds read low 0.999 | locus YEL037C, strain rad23, active compounds read low 0.996 | locus YEL061C, strain CIN8 (second series), active compounds read low 0.998 | locus YEL061C, strain CIN8, active compounds read low 0.995 | locus YER015W, strain faa2, active compounds read low 1 | locus YER016W, strain bim1, active compounds read low 0.994 | locus YER110C, active compounds read low 0.995 | locus YER111C, strain swi4, active compounds read low 0.991 | locus YER155C, strain BEM2 (second series), active compounds read low 0.988 | locus YER155C, strain BEM2, active compounds read low 0.982 | locus YER167W, strain BCK2, active compounds read low 0.996 | locus YFR010W, strain ubp6, active compounds read low 0.999 | locus YGL078C, strain dbp3, active compounds read low 0.996 | locus YGL086W, strain mad1, active compounds read low 1 | locus YGL167C, strain pmr1, active compounds read low 1 | locus YGL173C, strain kem1, active compounds read low 0.998 | locus YGL227W, strain vid30, active compounds read low 0.998 | locus YGL240W, strain doc1, active compounds read low 0.997 | locus YGL248W, strain PDE1, active compounds read low 1 | locus YGL253W, strain hxk2, active compounds read low 0.992 | locus YGR078C, strain PAC10, active compounds read low 0.982 | locus YGR135W, strain pre9, active compounds read low 0.998 | locus YGR229C, strain SMI1, active compounds read low 1.02 | locus YGR252W, strain gcn5, active compounds read low 1.15 | locus YHR013C, strain ard1, active compounds read low 0.996 | locus YHR027C, strain rpn1, active compounds read low 1 | locus YHR030C, strain SLT2, active compounds read low 0.996 | locus YHR079C, strain IRE1 (second series), active compounds read low 0.977 | locus YHR094C, strain hxt1, active compounds read low 0.974 | locus YHR129C, strain ARP1, active compounds read low 0.993 | locus YHR142W, strain chs7, active compounds read low 0.993 | locus YHR200W, strain rpn10, active compounds read low 0.989 | locus YIL066C, strain RNR3, active compounds read low 0.98 | locus YIL073C, strain SPO22, active compounds read low 0.997 | locus YIL125W, strain kgd1, active compounds read low 0.997 | locus YIR030C, strain dcg1, active compounds read low 0.988 | locus YJL092W, strain hpr5, active compounds read low 0.987 | locus YJL095W, strain BCK1 (second series), active compounds read low 0.998 | locus YJL095W, strain BCK1, active compounds read low 0.999 | locus YJL115W, strain asf1, active compounds read low 0.987 | locus YJL129C, strain trk1, active compounds read low 0.992 | locus YJL134W, strain LCB3, active compounds read low 0.998 | locus YJL154C, strain vps35, active compounds read low 1 | locus YJL164C, strain tpk1, active compounds read low 1 | locus YJL166W, strain qcr8, active compounds read low 0.996 | locus YJL168C, strain set2, active compounds read low 0.99 | locus YJL187C, strain SWE1 (second series), active compounds read low 0.966 | locus YJL187C, strain SWE1, active compounds read low 0.99
